# Reference: PubChem BioAssay AID1851 (National Center for Advancing Translational Sciences (NCATS), 2009)
# The whole screen tested about 16,000 compounds, of which about 5,100 (32%) were called active. Roughly 25% stayed inconclusive and do not appear here. Some of the results follow. A number with no mark means an inactive call. The call rests on the fitted dose curve; in most records, active means well fitted curve in the direction sought with a large enough effect; inconclusive means small, poorly fitted or top-dose-only effect, or effect the other way; inactive means no such curve, though single readings can be large or run the other way.
# Target: Cytochrome P450 3A4 (Homo sapiens) (UniProt P08684)
# Experiment: Cytochrome panel assay with activity outcomes
# Conditions: recombinant CYP, pro-luciferin dealkylation, luminescence, p450-cyp3a4; series mostly up to 57.1 µM
# On the % scale 0 is the no-effect control and ±100 the full control effect.
# Chain of Cytochrome P450 3A4 (Homo sapiens) (P08684 whole entry, looked up): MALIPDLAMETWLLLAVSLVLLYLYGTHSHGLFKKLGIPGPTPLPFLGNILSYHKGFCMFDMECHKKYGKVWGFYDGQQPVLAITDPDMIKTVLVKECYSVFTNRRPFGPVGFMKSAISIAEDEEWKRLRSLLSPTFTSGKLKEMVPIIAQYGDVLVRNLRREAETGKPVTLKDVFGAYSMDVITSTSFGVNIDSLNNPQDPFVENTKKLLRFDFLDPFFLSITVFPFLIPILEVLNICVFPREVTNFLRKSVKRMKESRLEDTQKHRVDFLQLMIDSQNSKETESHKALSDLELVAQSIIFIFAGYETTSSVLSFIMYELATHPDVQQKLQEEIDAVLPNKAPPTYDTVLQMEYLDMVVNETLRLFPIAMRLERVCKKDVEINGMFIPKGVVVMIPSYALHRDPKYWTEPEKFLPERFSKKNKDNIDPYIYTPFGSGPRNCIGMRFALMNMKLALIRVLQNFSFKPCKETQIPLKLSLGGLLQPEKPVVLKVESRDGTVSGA
Structure (SMILES),"activity, negative = inhibition",AC50
CCn1c(SCC(=O)Nc2ccccc2C(=O)OC)nnc1-c1ccc(N)cc1,–,0.631 µM (active)
CCOC(=O)c1c(-c2ccccc2)csc1NC(=O)c1cccc(N2C(=O)CCC2=O)c1,–,inactive
COc1ccc(CNc2ncnc3ccc(-c4ccccc4OC)cc23)c(OC)c1,–,2 µM (active)
COc1ccc(CNc2cc(-c3ccoc3)ncn2)c(OC)c1,–,15.8 µM (active)
c1ccc(-c2nccc(-c3ccc(-n4cnc5ccccc54)cc3)n2)nc1,–,inactive
COc1cccc(-c2ccc3ncnc(Nc4ccccc4)c3c2)c1,–,10 µM (active)
O=C(CNC1CCCCCC1)Nc1ccccc1N1CCCCC1,-25% [at 2.29 µM],–
Cc1ccc(NC(=O)c2cc([N+](=O)[O-])ccc2NCc2cccnc2)cc1Cl,–,3.98 µM (active)
CCOC(=O)CCN1C(=O)[C@H]2[C@H]3[C@H](O)[C@H](O)C/C(=N/OC/C=C(\C)CCC=C(C)C)[C@H]3CC[C@@H]2C1=O,-16.7% [at 11.4 µM],–
C=CCNC(=S)N1CCN(c2ncc3c(=O)c(C(=O)O)cn(CC)c3n2)CC1,–,inactive
Cc1cc(C)cc(NC(=O)CCc2nc3ccccc3[nH]2)c1,–,2.82 µM (active)
COc1c(N2CCN(C(=S)Nc3ccc(F)cc3)C(C)C2)c(F)cc2c(=O)c(C(=O)O)cn(C3CC3)c12 (stereo not drawn),–,inactive
C=CCn1c(C)cc(C(=O)CN2C(=O)c3ccccc3C2=O)c1C,–,2.82 µM (active)
CN(C)C(=O)c1ccc(-c2cncnc2NCc2cccnc2)cc1,–,5.01 µM (active)
C[C@@H](C(=O)Nc1ccc2ccccc2c1)[C@H]1C[C@]1(C)[C@H](NS(=O)(=O)c1ccc2ccccc2c1)c1ccccc1,–,7.94 µM (active)
COc1ccc(O)c(/C=N/NC(=O)CSc2nnc(C)n2-c2ccccc2)c1,–,7.94 µM (active)
Cc1ccccc1NS(=O)(=O)c1ccc2[nH]cc(C(=O)NCCCN3CCOCC3)c(=O)c2c1,–,2 µM (active)
Cc1cc(C)cc(Oc2coc3cc(OC(=O)c4cccs4)ccc3c2=O)c1,–,inactive
COc1cccc(-c2cncnc2Nc2ccc(F)cc2)c1,–,0.794 µM (active)
CC1CCN(CCCCOc2ccccc2[N+](=O)[O-])CC1,-4.5% [at 2.29 µM],–
Cn1c(=O)c2[nH]cnc2n(C)c1=O,–,inactive
CCN1CC=C2C(C#N)=C(N)C(C#N)(C#N)[C@H](c3ccoc3)[C@H]2C1,–,11.2 µM (active)

Structure (SMILES),"activity, negative = inhibition",AC50
Cc1noc(C)c1-c1cncnc1Nc1ccccc1,–,3.16 µM (active)
CCC[C@H]1C[C@H](C(=O)N[C@H]([C@@H]2O[C@H](SC)[C@@H](O)[C@H](O)[C@@H]2O)[C@H](C)O)N(C)C1,–,inactive
CCCNC(=O)OC[C@@H]1O[C@H](CCO/N=C(\C)CCN2CCCCc3nc(C)c(C)cc32)C=C[C@@H]1Oc1ccc(OC)cc1,–,3.16 µM (active)
O=[N+]([O-])c1ccc(CSCc2ccc(Cl)cc2)cc1,-19.8% [at 11.4 µM],–
Cn1c(=O)n2n(c1=O)[C@H]1[C@H](O)[C@H]3O[C@@H]3/C(=N/OCc3ccccc3)[C@@H]1CC2,-26.2% [at 11.4 µM],–
CN=C1S/C(=C\c2ccc(Sc3ccc(Cl)cc3)o2)C(=O)N1C,–,inactive
O=C(O)C1=CCCNC1,–,inactive
OCCn1cnc2c(SCc3ccccc3)ncnc21,-4.24% [at 11.4 µM],–
COC(=O)C1=C(C)NC(C)=C([N+](=O)[O-])[C@@H]1c1ccccc1C(F)(F)F,–,12.6 µM (active)
C=CCn1c(COc2ccccc2)nnc1SCC(=O)N/N=C/c1ccc(C)cc1,–,3.16 µM (active)
COCCn1c(=O)c(CCc2ccccc2)nc2cnc(N(C)C)nc21,–,15.8 µM (active)
O=C1c2ccccc2S(=O)(=O)N1CCCCN1CCN(c2ncccn2)CC1,–,inactive
CC(=O)OC[C@@H]1O[C@H](C/C=N\OC[C@@H](O)[C@H]2O[C@H]3OC(C)(C)O[C@H]3[C@@H]2O)C=C[C@@H]1OC(C)=O,-11.1% [at 11.4 µM],–
O=C(COc1ccc([N+](=O)[O-])cc1)NN=C1CCCC1,–,25.1 µM (active)
Cc1noc(C)c1C(=O)N1CCC2(CCN(Cc3nccs3)CC2)CC1,–,inactive
Cc1noc(C)c1C(=O)N1CCC[C@@]2(CCN(C(=O)Nc3ccccc3)C2)C1,–,15.8 µM (active)
CS(=O)(=O)c1ccc(Cn2c3c(c4cc(F)cc(F)c42)CCC[C@H]3CC(=O)O)cc1,–,39.8 µM (active)
CCCN1CCN(CCCNC(=O)Cn2nc(-c3ccc(C)cc3)ccc2=O)CC1,–,inactive
COc1cc(OC)c(C#N)c(S(=O)(=O)Cc2ccccc2)c1,–,25.1 µM (active)
C=C(NC(=O)C(=C)NC(=O)c1csc(C2=N[C@@H]3c4csc(n4)[C@@H]4NC(=O)c5csc(n5)[C@@H]([C@](C)(O)[C@H](C)O)NC(=O)[C@@H]5CSC(=N5)/C(=C/C)NC(=O)[C@@H]([C@H](C)O)NC(=O)c5csc(n5)[C@]3(CC2)NC(=O)[C@@H](C)NC(=O)C(=C)NC(=O)[C@@H](C)NC(=O)[C@@H]([C@@H](C)CC)N[C@H]2C=Cc3c([C@H](C)O)cc(nc3[C@@H]2O)C(=O)O[C@H]4C)n1)C(N)=O,–,inactive
CCCN(CCO)Cc1ccc(F)c(Br)c1,–,inactive
S=C(S)O[C@@H]1C[C@@H]2C[C@H]1[C@@H]1CCC[C@H]21,–,3.98 µM (active)

Structure (SMILES),"activity, negative = inhibition",AC50
Cc1nn(C)c(Cl)c1NC(=O)OCc1ccc(F)cc1,–,inactive
CCOc1cccc(C2C(C(=O)c3ccc(C)o3)=C(O)C(=O)N2Cc2ccncc2)c1 (stereo not drawn),–,5.01 µM (active)
O=C(NOC(=O)c1cc(Br)ccc1Cl)c1cccs1,–,inactive
OCc1ccc(-c2nn(Cc3ccccc3)c3ccccc23)o1,–,12.6 µM (active)
S=C1SCN(Cc2ccccn2)CN1Cc1ccco1,–,20 µM (active)
O=[N+]([O-])c1ccc(S(=O)(=O)Cc2ccccc2)c2nonc12,-16.7% [at 11.4 µM],–
CSc1nc(NC2CCCC2)c([N+](=O)[O-])c(NC2CCCC2)n1,–,inactive
Clc1ccc(CSc2nccn2Cc2ccccc2)cc1,–,7.08 µM (active)
Cc1ccc(CNC(=O)CCc2c(C)nc3ncnn3c2C)cc1,–,2 µM (active)
CCOC(=O)c1c(C)[nH]c(C)c1C(=O)COC(=O)c1ccc(S(=O)(=O)N(CC)CC)cc1,–,0.282 µM (active)
OC[C@@H]1O[C@@H](n2cnc3c(NC4CCCC4)ncnc32)[C@@H](O)[C@H]1O,–,inactive
COc1ccccc1-c1nc(NCc2cccs2)c2ccccc2n1,–,12.6 µM (active)
Cc1cc2nc(C)n(CCCN)c2cc1C,–,inactive
O=C(Nc1ccc(-n2nncc2-c2ccco2)cc1)c1cc2ccccc2oc1=O,–,4.47 µM (active)
CCOC(=O)CCN1C(=O)[C@H]2[C@H]3[C@H](O)[C@H](O)C/C(=N/O[C@@H]4O[C@@H](COC(C)=O)[C@@H](OC(C)=O)[C@@H](OC(C)=O)[C@H]4OC(C)=O)[C@@H]3CC[C@@H]2C1=O,-20.3% [at 11.4 µM],–
CCN(CC)S(=O)(=O)c1cc(C(=O)Nc2ccncc2)ccc1Cl,–,1 µM (active)
COCC(=O)N1CCC2(CCCN(Cc3ccccc3)C2)CC1,–,inactive
CC1CCN(C(=O)CSc2nc3cccnc3n2C)CC1,–,inactive
Cc1ccc(C(OC(=O)c2ccco2)C(=O)NC2CCCCC2)cc1 (stereo not drawn),-11.1% [at 2.29 µM],–
CCC/C=C(\CCC)C(NS(=O)(=O)c1ccccc1)c1ccc(C(F)(F)F)cc1 (stereo not drawn),–,6.31 µM (active)
COc1ccc(-n2c(=O)c(-c3ccc(Cl)cc3)nc3cncnc32)cc1,–,15.8 µM (active)
COc1ccc(-c2cc([C@H](O)[C@@H]3CCCCN3)c3ccccc3n2)cc1,-6.63% [at 11.4 µM],–

Structure (SMILES),"activity, negative = inhibition",AC50
CCC(C)(C)n1nnnc1C(c1cc2cc3c(cc2[nH]c1=O)OCO3)N1CCCCC1 (stereo not drawn),–,1.58 µM (active)
Cc1cccc(OCCn2c(-c3ccco3)nc3ccccc32)c1,–,10 µM (active)
CC1=NN(c2ccccc2)C(=O)/C1=C\c1c(C)[nH]n(-c2ccccc2)c1=O,–,inactive
CC(C)N=C(N)/N=C(\N)Nc1ccc(Cl)cc1,–,inactive
COc1ccc(S(=O)(=O)Nc2ccc(F)cc2)c(C)c1C,–,10 µM (active)
Nc1nc(Sc2ccc([N+](=O)[O-])c3nonc23)c2[nH]cnc2n1,-24.7% [at 11.4 µM],–
COC(=O)c1[nH]c2cccc(OC)c2c1NC(=O)CN(C)CC1OCCO1,–,inactive
COc1ccccc1N1CCN(CCCCNC(=O)c2ccc(-c3ccc(C(C)=O)cc3)cc2)CC1,–,inactive
COc1ccc(CNc2ncnc3ccc(-c4ccccc4C#N)cc23)c(OC)c1,–,1 µM (active)
CCCn1c(-c2ccccc2)nc2c(=O)n(C)c(=O)[nH]c21,–,inactive
CC[C@@H](C)[C@H]1O[C@]2(CC[C@@H]1C)C[C@@H]1C[C@H](C/C=C(/C)[C@H](O[C@@H]3C[C@H](OC)[C@H](O[C@@H]4C[C@H](OC)[C@@H](O)[C@H](C)O4)[C@H](C)O3)[C@@H](C)/C=C\C=C3CO[C@@H]4[C@H](O)C(C)=C[C@@H](C(=O)O1)[C@]34O)O2 (tested in a mixture with another compound),–,inactive
COC(=O)[C@@H]1CC[C@H](C)[C@@H](c2ccc(C)cc2)N1C(=O)c1ccc(/C=N\OC[C@@H](C)[C@H](OCc2ccccc2)C(C)C)cc1,–,3.98 µM (active)
CSc1cc(C)nc(NC(C)=O)n1,–,inactive
N[C@H](Cn1ccc(=O)n(Cc2ccccc2C(=O)O)c1=O)C(=O)O,–,inactive
CC(C)N(C(=O)CSc1nc2ccccc2n1-c1ccccc1)C(C)C,–,7.94 µM (active)
Cc1c(C)c2c(c(C)c1O)CC[C@@](C)(CCC[C@@H](C)CCC[C@@H](C)CCCC(C)C)O2,–,inactive
COc1ccccc1/C=C/C=N/N1CCN(Cc2ccc(Cl)cc2)CC1,–,14.1 µM (active)
CN(CC[C@@H](Oc1ccc(-c2ccccc2)cc1)c1ccc(F)cc1)CC(=O)O,–,inactive
CCc1cc2c(=O)c(-c3nc4ccccc4n3C)c(C)oc2c(CN(CC)CC)c1O,–,inactive
CC(C)=CCC1=C(OCC(=O)O)C(=O)c2ccccc2C1=O,-24.9% [at 11.4 µM],–
CC(=O)n1nc(-c2ccco2)nc1N,–,inactive
O=C(O)C(=O)/C=C(\O)c1ccc(Br)cc1,-7.81% [at 11.4 µM],–
